# Measurements taken from PubChem BioAssay AID1259421 (Broad Institute, 2018).
# Values joined by “and” are separate entries in the source; they are usually repeats but may differ in a detail not shown here. Equal values may be shown once. About 610 (9.5%) of roughly 6,400 compounds were called active. The sample holds actives, similar compounds and a random draw of the others, so the mix is not that of the screen. Rule as the data show it: active = activity change below about -70%; inconclusive = no clear call, values can overlap the other calls; inactive = above that. Some compounds were tested as several samples or in several runs, with calls that do not always agree.
# Experiment: T. gondii ME49Luc in HeLa cells, luciferase assay, 72 h, no IFN-y (AID 1259421)
# Conditions: stronger effect = lower value, concentration not given here
row,SMILES,"activity change, negative = inhibition"
1,C=CC1=C(C(=O)O)N2C(=O)[C@@H](NC(=O)/C(=N/O)c3csc(N)n3)[C@H]2SC1,5.5% (inactive)
2,O=c1[nH]c(=O)n([C@H]2CC(O)[C@@H](CO)O2)cc1C(F)(F)F (stereo not given in full),7.06% (inactive)
3,CCOC(=O)CSCCC1NC(C(=O)O)CS1 (stereo not given),6.06% (inactive) and 14% (inactive)
4,CC[C@]12CCCN3CCc4c(n(c5ccccc45)[C@](O)(C(=O)OC)C1)[C@@H]32,8.44% (inactive) and 5.97% (inactive)
5,C[C@@H]1CC2C3CCC4=CC(=O)C=C[C@]4(C)[C@@]3(F)[C@@H](O)C[C@]2(C)[C@@]1(O)C(=O)COP(=O)(O)O (stereo not given in full),0.571% (inactive) and -5.12% (inactive)
6,CN([NH2+][O-])c1cc(O)ccc1O,11.6% (inactive)
7,CC(C)C(=O)OC[C@@]1(N=[N+]=[N-])O[C@@H](n2ccc(N)nc2=O)[C@H](OC(=O)C(C)C)[C@@H]1OC(=O)C(C)C,6.96% (inactive)
8,CN=C(NC#N)Nc1ccc(C2=NNC(=O)CC2C)cc1 (stereo not given),27% (inactive) and 4.42% (inactive)
9,NS(=O)(=O)c1cc2c(cc1Cl)NC(C(Cl)Cl)NS2(=O)=O (stereo not given),13.1% (inactive) and 33% (inactive)
10,CC(C)OC(=O)OCOP(=O)(CO[C@H](C)Cn1cnc2c(N)ncnc21)OCOC(=O)OC(C)C,-84% (active)
11,C#C[C@]1(O)CC[C@H]2[C@@H]3CCC4=CCCC[C@@H]4[C@H]3C(=C)C[C@@]21CC,35.3% (inactive)
12,Nc1nc(F)nc2c1ncn2[C@@H]1O[C@H](CO)[C@@H](O)[C@@H]1O,-26.8% (inactive)
13,CC(C)CN(C[C@@H](O)[C@H](Cc1ccccc1)NC(=O)O[C@H]1CCOC1)S(=O)(=O)c1ccc(N)cc1,0.811% (inactive)
14,CC1(COc2ccc3c(c2)ncn3-c2ccc3cccc(N4CCC(N)CC4)c3n2)COC1,-73.4% (active)
15,CC(C)(N)C(=O)N[C@H](COCc1ccccc1)C(=O)N1CCC2(CC1)CN(S(C)(=O)=O)c1ccccc12,5.12% (inactive)
16,CC(C)C1CCC(C(=O)N[C@H](Cc2ccccc2)C(=O)O)CC1 (stereo not given in full),20.3% (inactive)
17,CC(=O)NCC(=O)N1[C@@H]2CC[C@H]1c1ccc(Nc3ncc(C(F)(F)F)c(NC4CCC4)n3)cc12,-73.8% (active)
18,O=C(NCCN1CCOCC1)c1ccc(Cl)cc1,-0.363% (inactive)
19,CC(C)(O)CC[C@@H](O)[C@](C)(O)C1CC[C@@]2(O)C3=CC(=O)C4C[C@@H](O)[C@@H](O)C[C@]4(C)C3CC[C@]12C (stereo not given in full),12.6% (inactive)
20,CN[C@H](C(=O)N[C@H](C(=O)N(C)[C@H](/C=C(\C)C(=O)O)C(C)C)C(C)(C)C)C(C)(C)c1ccccc1,-73.6% (active)
21,CO[C@@H]1[C@H](O)[C@@H](CO)O[C@H]1n1cnc2c(NC3CCCCC3)ncnc21,2.27% (inactive)
22,O=C(NN1C(=O)[C@@H]2[C@@H]3C=C[C@@H]([C@H]4C[C@@H]34)[C@@H]2C1=O)c1ccc(C(F)(F)F)cc1,3.93% (inactive)
23,O=C(Nc1ncc(SCCN2CCCC2)s1)[C@]1(c2ccc(S(=O)(=O)C3CC3)cc2)C[C@H]1C1CCCCC1,-76.3% (active) and -62.6% (inactive)

row,SMILES,"activity change, negative = inhibition"
1,CC1(C)C(=O)C=C[C@@]2(C)C1CC(=O)[C@]1(C)C2CC[C@@]2(C)[C@H](c3ccoc3)OC(=O)[C@H]3O[C@]321 (stereo not given in full),30.3% (inactive)
2,C#CC1(OCC(O)CN2CCN(c3ccccc3OC)CC2)CCCCC1 (stereo not given),9.69% (inactive)
3,CC(C)(C)NCC(O)COc1cccc2c1CCCC2=O (stereo not given),12.5% (inactive) and -6.73% (inactive)
4,N[C@@H]1CCCCN(c2c(F)cc3c(=O)c(C(=O)O)cn(C4CC4)c3c2Cl)C1,4.72% (inactive)
5,CCC(C)(C)C(=O)OC1CC(C)C=C2C=CC(C)C(CCC3CC(O)CC(=O)O3)C21 (stereo not given),-4.9% (inactive)
6,C[N+]1(C)C2CC(OC(=O)[C@@H](CO)c3ccccc3)CC1C1OC12 (stereo not given in full),4.33% (inactive) and 10.7% (inactive)
7,COc1ccc(-c2cnc3c(-c4cccc5ncccc45)cnn3c2)cc1,2.75% (inactive)
8,CC(=O)N(O)[C@@H]1c2cc(C#N)ccc2OC(C)(C)[C@H]1O,-86% (active) and 7.72% (inactive)
9,CC(=O)O[C@@H]1CC2C(C)(CC[C@H](O)C2(C)C)C2CC[C@]3(C)C(=CC(=O)O[C@H]3c3ccoc3)C21C (stereo not given in full),-5.23% (inactive)
10,C=CC(C)(C)c1cc(/C=C/C(=O)c2ccc(O)cc2)c(OC)cc1O,187% (inactive)
11,CC(=O)c1ccc(NS(C)(=O)=O)c(Oc2ccc(F)cc2F)c1,22.3% (inactive)
12,COc1cc2c(Nc3ccc(NC(=O)c4ccccc4)cc3)ncnc2cc1OCCCN1CCOCC1,-50.7% (inactive) and -23.3% (inactive)
13,COc1cc(OC)c(/C=C/S(=O)(=O)Cc2ccc(OC)c(NCC(=O)O)c2)c(OC)c1,-46.4% (inactive)
14,CCCN1CCN(c2ccc(C(=O)NC3(C(=O)NCC#N)CCCCC3)cc2)CC1,15.1% (inactive)
15,O=c1[nH]cnc2nc[nH]c12,7.14% (inactive)
16,O=C(Nc1cccnn1)N1CCC(=Cc2cccc(Oc3ccc(C(F)(F)F)cn3)c2)CC1,-18.9% (inactive)
17,O=c1oc2cc(O)ccc2c2oc3cc(O)ccc3c12,13.4% (inactive)
18,N=[N+]=CC(=O)CC[C@H](N)C(=O)O,0.432% (inactive)
19,O=C(OC1C[C@@H]2CC3C[C@H](C1)N2CC3=O)c1c[nH]c2ccccc12 (stereo not given in full),-0.997% (inactive)
20,CC1=C2C(O)C(=O)OC3CC4C(C)(C)C(=O)C=C[C@]4(C)C(CC1)[C@]23C (stereo not given in full),9.55% (inactive)
21,COC(=O)c1c(C)c2c(c(C)c1O)OC(=O)c1c(C)c(Cl)c(O)c(Cl)c1O2,-3.73% (inactive)
22,CNC(=O)c1ccccc1Nc1nc(Nc2ccc(N3CCOCC3)cc2OC)ncc1Cl,-73.7% (active) and -87.3% (active)
